# Source: PubChem
# The sample as a whole holds a higher share of hits than the screen did.
# Cycloheximide cs: affects cycloheximide protein synthesis inhibition readout, counter-screen; cell reporter, cycloheximide protein synthesis inhibition counterscreen; max response, %; actives 12% (n = 300,000); AID 2314; in the data active = max response mostly above about 13%, no sharp cut-off; inactive = mostly below about 14%; note: read at 38.3 µM for the half of the compounds with a filed dose; 0% is about no effect
# RE007 growth inh: less growth of the S. pombe RE007 Vpr strain. S. pombe RE007 Vpr strain, BacTiter-Glo ATP luminescence, 24 h. Potency, µM (series often up to 92.2 µM), for the others: top-dose activity change, negative = less growth, most hits filed as inhibitors. actives 0.21% (n = 360,000). AID 651644; active = well fitted falling curve with a large enough effect; inconclusive = small, poorly fitted or top-dose-only effect; inactive = no such curve, though single readings can be large or run the other way; note: potency is the fitted concentration of half-maximal effect; % is set by controls: 0 for no effect and ±100 for the full control effect; nearly all actives have a fitted effect of over 50% in size
#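 Fission yeast RE007 carrying one integrated HIV-1 vpr copy, seeded at OD 0.01 in PMG+AL medium with 23 nL pinned compound. Grown 24 h at 30 degrees; viability read by BacTiter-Glo luminescence after 5 min.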
# TbPYK inhibitor: blocks Trypanosoma brucei pyruvate kinase; Q57TT1; TbPYK enzyme, Kinase-Glo Plus ATP luminescence, 45 min; Potency, µM (doses to about 76.8 µM), for inactives: top-dose activity, negative = inhibition, actives largely listed as inhibitors; actives 0.12% (n = 410,000); note: potency is the fitted concentration of half-maximal effect; % is set by controls: 0 for no effect and ±100 for the full control effect; nearly all actives have a fitted effect of over 50% in size
#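 Glycolytic pyruvate kinase of T. brucei was incubated with substrate, test compound and 130 uM ADP for 45 minutes at room temperature. Luminescent Kinase-Glo Plus signal was measured after 10 minutes.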
# Giardia FBPA inh: Giardia lamblia aldolase inhibition; purified Giardia FBPA; Potency, µM (doses to about 59.6 µM), for inactives: at the highest dose activity, negative = inhibition, usual class: inhibitors; actives 0.71% (n = 290,000); AID 2451; note: potency is the fitted concentration of half-maximal effect; % is set by controls: 0 for no effect and ±100 for the full control effect; nearly all actives have a fitted effect of over 55% in size
# Target sequence (A8B2U2 whole entry, looked up): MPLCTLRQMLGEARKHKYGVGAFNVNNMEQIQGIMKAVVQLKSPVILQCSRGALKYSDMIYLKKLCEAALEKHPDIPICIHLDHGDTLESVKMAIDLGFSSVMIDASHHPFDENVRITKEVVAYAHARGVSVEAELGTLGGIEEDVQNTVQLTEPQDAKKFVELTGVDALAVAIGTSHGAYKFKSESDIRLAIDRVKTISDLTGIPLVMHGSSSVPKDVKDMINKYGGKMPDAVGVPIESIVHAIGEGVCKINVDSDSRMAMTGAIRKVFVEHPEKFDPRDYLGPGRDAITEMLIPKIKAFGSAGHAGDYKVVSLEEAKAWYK
#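 Giardia FBPA (40 nM reagent) was preincubated 10 min at RT with compound (up to 57.5 uM final), then substrate plus GAPDH/TPI/NAD/arsenate coupling system with diaphorase/resazurin was added; resorufin fluorescence (525/598 nm) was read after 20 min.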
# Shiga inhibitor: inhibitors of Shiga toxin in Vero cells; inhibition, % at 38.7 µM; actives 9.2% (n = 290,000); AID 2315; Vero cells, Shiga toxin protein synthesis inhibition reporter; in the data active = inhibition mostly above about 28%, no sharp cut-off; inactive = mostly below about 43%; note: 0% is about no effect
# LmPK inh: inhibitors of Leishmania mexicana pyruvate kinase; Q27686; purified LmPK, Kinase-Glo ATP luminescence, 1 h; Potency, µM (doses to about 57.5 µM), without a hit: at the top dose activity change, negative = inhibition, hits mostly inhibitors; actives 0.37% (n = 290,000); note: potency is the fitted concentration of half-maximal effect; % is set by controls: 0 for no effect and ±100 for the full control effect
#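 ATP generated from ADP (0.1 mM) and PEP (0.5 mM) by 0.1 nM LmPK over 1 h at room temperature (pH 7.2 imidazole buffer) was detected by coupled luciferase luminescence. Values were normalized to uninhibited and no-enzyme wells.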
# Starred values were filed as active, the others as inactive; ? = inconclusive; / = no result shown; + = active, no number; [ ] = another dose, or the depositor's remark. Unless noted, calls come from the whole dose curve; as a rule, active = well fitted curve in the direction sought with a large enough effect; inconclusive = small, poorly fitted or top-dose-only effect, or another doubt; inactive = no such curve, though single readings can be large; an effect the other way counts as inactive or inconclusive.
SMILES,Cycloheximide cs,RE007 growth inh,TbPYK inhibitor,Giardia FBPA inh,Shiga inhibitor,LmPK inh
O=C1NC[C@@H](CCCCN2C[C@H](Cc3ccc(O)cc3)N(CCc3ccccc3)C(=O)C2=O)N(CCc2ccc(O)cc2)C1=O,/,-2%,1%,/,/,/
Cc1noc(C)c1C(=O)OCC(=O)c1ccc[nH]1,1,13%,-6%,4%,-15,6%
Cc1ccc(NC(=O)N2CCCc3ccccc32)cc1C,39*,-20%,1%,-3%,53*,-1%
Cc1ccc(C(=O)Nc2ccc3c(c2)ncn3C)cc1,26*,-13%,1%,3%,112*,-8%
c1ccc(COc2ccc(CN3CCN(c4ccccn4)CC3)cc2)cc1,41*,-4%,2%,-12%,93*,-8%
O=[N+]([O-])c1cc2c(cc1CN1CCN(c3ccccc3)CC1)OCO2,35*,-10%,-6%,-1%,/,-2%
COc1cc(/C=C/C(=O)O[C@H]2CC[C@]34C[C@]35CC[C@]3(C)[C@@H]([C@H](C)CCC=C(C)C)CC[C@@]3(C)C5CCC4C2(C)C)ccc1O (stereo partly drawn),/,/,0%,/,/,/
COc1ccc(C2=NC3(CCCCCC3)N(CC(=O)Nc3ccc(C)c(C)c3)C2=O)cc1,/,/,0%,/,/,/
Cc1ccc(NC2(c3ccccc3)C(=O)c3ccccc3C2=O)cc1F,/,/,-3%,/,/,/
COc1cccc(N/C=C/C(=O)c2ccc(Cl)cc2)c1,63*,-3%,7%,-5%,92*,?
Cc1ccc(-c2cc(C(=O)Nc3cc(C)ccc3O)no2)cc1,12,?,4%,4%,20,-3%
Cc1cc(C)c2c(N)c(C(=O)Nc3ccc([N+](=O)[O-])cc3)sc2n1,20*,17%,1%,-3%,42*,-2%
COc1cc(N/C(N)=N/c2nc(C)cc(C)n2)c(OC)cc1Cl,-2,-3%,-13%,-4%,10,6%
CC(=O)Nc1ccc(C(=O)N2CCCC(c3cc(C(=O)NCc4ccc(F)cc4)no3)C2)cc1 (stereo not drawn),/,-2%[18.4 µM],4%,/,/,/
Cc1ccc(N=Cc2ccc[nH]2)c(O)c1,44*,-16%,-6%,?,98*,-1%
CCn1nc2cc(C(=O)NCCc3cccs3)ccc2c1OC,40*,6%,6%,4%,75*,-8%
COc1ccccc1OCc1nnc(SCC(=O)NCc2ccco2)n1-c1ccccc1,12*,-5%,3%,-1%,9,1%
CCc1ccc(CNC(=O)c2cccc(-n3cnc4cccnc43)c2C)cc1,/,/,4%[15.4 µM],/,/,/
CCCCCOC(=O)c1ccc(OC(=O)c2sc3ncn(Cc4cccc(F)c4)c(=O)c3c2C)cc1,/,/,-12%,/,/,/
Cc1c(C(=O)Nc2ccc(F)c(Cl)c2)sc2nc3n(c(=O)c12)CCC3,/,/,-9%,/,/,/
O=C(Cc1ccccc1)Nc1ccc2oc(=O)ccc2c1,13*,-4%,1%,-1%,21,0%
O=C(OCc1ccccc1)c1ccc(Br)o1,16,-1%,-2%,-1%,28,-1%
N/C(=N\OC(=O)c1cccs1)c1cccnc1,40*,-4%,1%,3%,43*,-19%
CN=Cc1cc(-c2ccccc2)sc1O,40*,-9%,0%,2%,40*,4%
CCOC(=O)C1(C)CCCN1C(=O)c1sccc1C (stereo not drawn),/,3%[18.4 µM],5%,/,/,/
SMILES,Cycloheximide cs,RE007 growth inh,TbPYK inhibitor,Giardia FBPA inh,Shiga inhibitor,LmPK inh
CCOC(=O)c1c(NC(C)=O)c2c3c(sc2n1Cc1ccc(Cl)cc1)CCCC3,/,/,3%,/,/,/
Cc1c(CCC(=O)NCCc2ccccc2F)c(=O)oc2cc(O)ccc12,/,/,-5%,/,/,/
CCOc1ccc(/C(O)=C2/C(=O)C(=O)N(c3nc(C)c(C)s3)C2c2ccco2)cc1 (stereo not drawn),18*,-20%,1%,15%,123*,0%
COc1cccc(CNC(=O)CSc2nnc(C)c3c(C)n(-c4ccccc4)nc23)c1OC,/,/,1%,/,/,/
Cc1sc2nc(-c3ccccn3)[nH]c(=O)c2c1-c1ccccc1,71*,?,-14%,?,114*,-1%
O=C(c1cc2cc(Cl)ccc2[nH]1)N1CCC2(CC1)OCCO2,28*,14%,-2%,/,30*,11%
CCOc1ccc(-c2cccc(NC(=O)c3ccco3)c2)nn1,/,-3%,-1%,/,/,/
COc1ccc(C)cc1NC(=O)N1CC(C)Sc2ccccc21 (stereo not drawn),/,/,6%[15.4 µM],/,/,/
CC(C)C[C@H]1CNC(=S)N1CC1CCCN1C[C@H](CC(C)C)N1C[C@H](CC(C)C)N(CCc2ccccc2)C1=S (stereo partly drawn),/,?,1%,/,/,/
COc1cccc(-c2nc(-c3ccc(C(=O)O)cc3)no2)c1,/,/,-15%,/,/,/
Oc1cccc(-c2nc3ccccc3s2)c1,24*,?,?,-7%,43*,-16%
CCCCOc1ccc(-c2nc(-c3cccnc3)no2)cc1,25*,1%,-4%,2%,80*,-1%
O=C(CCCOc1ccccc1)NCCc1ccccc1,14*,13%,9%,1%,29,5%
O=C1CC(N2CCOCC2)C(=O)N1c1ccc(Cl)cc1 (stereo not drawn),-4,?,-6%,1%,-6,1%
Cn1c(C2=C(O)CN(Cc3ccccc3)C2=N)nc2ccccc21,33*,0%,-19%,0%,33*,1%
O=C1C(=C(I)I)c2ccccc2-c2ccccc21,/,14µM*,-31%,/,/,/
COc1ccc(NC(=O)c2ccc(-c3cccc(Cl)c3C)o2)cc1,/,/,-2%,/,/,/
CCCC(=O)c1ccc2c(c1)OCCO2,10,-29%,0%,7%,28,2%
CC1(C(=O)Nc2nc3ccccc3s2)CC1(Br)Br (stereo not drawn),44*,-9%,-7%,19%,94*,2%
O=C(Nc1ccc(-c2noc(COc3ccccc3Cl)n2)cc1)c1ccco1,41*,-7%,-9%,1%,+,-20%
Cc1nc2ccc(NC(=O)NCCCO)cc2s1,16*,10%,0%,0%,49*,-4%
Cc1ccc(C)c(-n2nnc(-c3nc(-c4ccccc4C)no3)c2C)c1,/,/,7%,/,/,/
COc1ccc(CCNC(=O)COC(=O)c2cc3ccccc3oc2=O)cc1OC,/,9%,-1%,/,/,/
COc1ccccc1Cc1nc2ccccc2nc1SCC(=O)NCc1ccccc1Cl,/,/,-2%,/,/,/
